Measured values: the supplement of paper PMC6555819

Assays:
Test in all cases: PBM binding z-score (relative to random genomic background probes); higher = stronger binding; sequences stand for … in GC…GCGATTGACAGCGTAGAATGAAGG
[1] = test system: FXR:RXRa (NR concentration 270 nM, RXRa partner concentration 90 nM)
In short: (§1)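 For binding z-scores, the reference was random background probes on custom Agilent 4×180K protein-binding microarrays. These arrays were incubated 1 h with ligand-free nuclear receptor dimers in PBS pH 7.4, 2% milk, 0.02% Triton X-100, 1 mM DTT, 0.2 mg/mL BSA and 0.4 mg/ml salmon testes DNA. Fluorescence was scanned after antibody detection of each partner (one per run) and regression-normalized.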

[2] = test system: LXRa:RXRa (NR concentration 270 nM, RXRa partner concentration 90 nM)
In short: as §1

[3] = test system: LXRa homodimer (NR concentration 270 nM)
In short: as §1

[4] = test system: LXRb:RXRa (NR concentration 270 nM, RXRa partner concentration 90 nM)
In short: as §1

[5] = test system: LXRb homodimer (NR concentration 270 nM)
In short: as §1

[6] = test system: PPARa:RXRa (NR concentration 270 nM, RXRa partner concentration 90 nM)
In short: as §1

[7] = test system: PPARg:RXRa (NR concentration 180 nM, RXRa partner concentration 90 nM)
In short: as §1

[8] = test system: PPARg:RXRa 270nM:90nM, anti-RXR (NR concentration 270 nM, RXRa partner concentration 90 nM)
In short: as §1

[9] = test system: PPARg:RXRa 30nM:10nM, anti-RXR (NR concentration 30 nM, RXRa partner concentration 10 nM)
In short: as §1

[10] = test system: PPARg:RXRa 90nM:30nM, anti-RXR (NR concentration 90 nM, RXRa partner concentration 30 nM)
In short: as §1

[11] = test system: PPARg:RXRa DBDmut IVT, anti-RXR (DBD mutation: RXRa K156A/R161A, NR concentration 270 nM, RXRa partner concentration 90 nM)
In short: as §1

[12] = test system: PPARg:RXRa IVT, anti-PPARg (NR concentration 270 nM, RXRa partner concentration 90 nM)
In short: as §1

[13] = test system: PPARg DBDmut:RXRa IVT, anti-PPARg (DBD mutation: PPARg1 K132A/R137A, NR concentration 270 nM, RXRa partner concentration 90 nM)
In short: as §1

[14] = test system: PPARg DBDmut IVT, anti-PPARg (DBD mutation: PPARg1 K132A/R137A, NR concentration 270 nM)
In short: as §1

[15] = test system: PPARg homodimer (NR concentration 180 nM)
In short: as §1

[16] = test system: PXR:RXRa (NR concentration 270 nM, RXRa partner concentration 90 nM)
In short: as §1

[17] = test system: PXR homodimer (NR concentration 270 nM)
In short: as §1

[18] = test system: RARa:RXR (NR concentration 270 nM, RXRa partner concentration 90 nM)
In short: as §1

[19] = test system: RARa homodimer (NR concentration 270 nM)
In short: as §1

[20] = test system: RARb:RXRa (NR concentration 270 nM, RXRa partner concentration 90 nM)
In short: as §1

Sequence	PBM binding z-score [1]	PBM binding z-score [2]	PBM binding z-score [3]	PBM binding z-score [4]	PBM binding z-score [5]	PBM binding z-score [6]	PBM binding z-score [7]	PBM binding z-score [8]	PBM binding z-score [9]	PBM binding z-score [10]	PBM binding z-score [11]	PBM binding z-score [12]	PBM binding z-score [13]	PBM binding z-score [14]	PBM binding z-score [15]	PBM binding z-score [16]	PBM binding z-score [17]	PBM binding z-score [18]	PBM binding z-score [19]	PBM binding z-score [20]
CGTCCATGGTCATAGGAGGTCAGTGAAGACAGAT	1.81	3.6	1.31	2.3	-0.0706	2.59	0.994	1.19	-0.128	0.421	0.484	2.01	-0.127	-0.368	2.09	3.77	0.616	2.79	0.333	2.91
GCTTACGGGTCAAAGCTTATAGCATGAATAGAAT	6.25	3.79	-0.13	3.78	0.156	5.7	4.76	5.32	2.66	4.08	4.24	3.92	0.68	0.139	1.56	2.98	-0.218	4.44	-0.0595	3.83
TCTTGTGGATCAAGCAGGTTAAGAAAGCCTGAGT	0.364	0.407	-0.212	0.444	-0.493	0.766	-0.54	1.07	2.27	1.58	1.46	0.177	-0.713	0.262	-0.187	0.422	0.248	0.506	-0.587	0.161
AGCTCTAGGTAACAAGTTCAGTGAAAGAGAGGAC	0.5	0.614	0.194	0.684	0.134	1.53	1.33	1.92	0.448	1.34	3.82	2.13	0.734	0.272	0.839	1.63	1.98	0.544	0.529	1.64
CCTAGCAGGCCAATCTGTGTCACTCAAGGCTTGA	-0.0282	-0.198	-0.502	-0.335	-0.193	0.394	-0.0496	-0.118	-0.619	-0.304	2.87	2.13	-1.03	-1.32	-0.244	-0.438	-0.358	-0.217	-0.52	0.211
ATATGTAGGTTGGCTGGGGTCATTCAGACTAGGC	4.06	3.56	2.01	4.28	2.04	4.46	2.66	3.18	0.972	1.89	2.56	2.75	1.35	1.7	2.57	5.98	4.44	5.69	0.758	2.62
